In PubChem BioAssay (NCATS):
Records with an inconclusive call do not appear. Active and inactive are the calls of the source. Unless noted, calls follow the shape of the dose curve; as a rule, active = well fitted curve in the direction sought with a large enough effect; inconclusive = small, poorly fitted or top-dose-only effect, or another doubt; inactive = no such curve, though single readings can be large; an effect the other way counts as inactive or inconclusive.

Legend:
[1] = qHTS assay to identify small molecule inhibitors of chordoma cells - UCH-1 (AID 1259355); also: nearly all actives have a fitted effect of over 55% in size
Procedure, shortened: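 800 cells/well, overnight attach; compounds pinned at 15 concs, then auranofin/camptothecin/doxorubicin/rubitecan/topotecan combo added; 48hr 37 C, 5% CO2; CellTiter-Glo, 30min RT, luminescence.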

[2] = qHTS assay to identify small molecule inhibitors of chordoma cells - UCH-2 (AID 1259356); also: series mostly up to about 46 µM
[3] = P-glycoprotein substrates identified in KB-8-5-11 adenocarcinoma cell line, qHTS therapeutic library screen (AID 1346987); conditions: outcome: dose series up to 44.5 µM unless noted; also: series mostly up to about 44 µM; nearly all actives have a fitted effect of over 65% in size
Procedure, shortened: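 In this qHTS, P-gp-rich KB-8-5-11 cells received library compounds across a concentration range. Viability was quantified by luminescence after 72 h at 37 degree C.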

[4] = target: Atrial natriuretic peptide receptor 1 (Homo sapiens) (UniProt P16066); experiment: Natriuretic polypeptide receptor (hNpr1) antagonism - Pilot screen (AID 1347049; calls by dose curve;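 also: HEK293 cells with hNpr1 and GloSensor cGMP luciferase stimulated by 0.1 nM hNppA; agonist-evoked cGMP luminescence read 20 min after hNppA addition; series mostly up to about 58 µM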)
Procedure, shortened: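 Receptor antagonism read as cGMP-dependent luminescence in hNpr1/pGS-40F HEK293 cells: pre-read after 30 min compound exposure, post-read 20 min after hNppA agonist at 0.1 nM final, all at room temperature, protected from light; A-71915 titration as control.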

[5] = NS1 protein of Zika virus - qHTS assay to identify small molecule inhibitors in human HEK 293 cells (AID 1347053); also: series mostly up to about 46 µM; nearly all actives have a fitted effect of over 55% in size
Procedure, shortened: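 Readout was TR-FRET using paired anti-NS1 antibodies after 24 h infection of HEK 293 cells with ZIKV MR766 (MOI = 0.5). Compound preceded virus by 1 h; reduced signal reflects lower NS1 expression.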

[6] = target: Tyrosine-protein phosphatase non-receptor type substrate 1 (Homo sapiens) + Leukocyte surface antigen CD47 (Homo sapiens) (UniProt P78324+Q08722); experiment: CD47-SIRPalpha protein protein interaction - LANCE assay qHTS validation (AID 1347057; active = well fitted curve in the direction sought with a large enough effect in the signal ratio, with a control signal flat, not every such curve was filed as active; the % refers to the signal ratio; also: series mostly up to about 38 µM)
Procedure, shortened: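 Inhibition of soluble CD47/SIRPalpha ectodomain association by titrated compounds, measured as 665/615 nm time-resolved FRET ratio after sequential 30 min room-temperature incubations.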

[7] = target: Parathyroid hormone/parathyroid hormone-related peptide receptor (Homo sapiens) (UniProt Q03431); experiment: qHTS for PTHR1 Agonists: Optimization Screen against the NCGC LOPAC library (AID 1347079);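 also: GloSensor cAMP luminescence in HEK-293 GP2 cells expressing human PTHR1 with IBMX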
Procedure, shortened: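 Signal increase flags agonism. GP2 cells, derived from HEK-293, express human PTHR1 and a GloSensor cAMP construct.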

[8] = qHTS of pediatric cancer cell lines to identify multiple opportunities for drug repurposing: Primary screen for TC32 cells (AID 1347089); also: nearly all actives have a fitted effect of over 60% in size
Procedure, shortened: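 Measured quantity: luminescence from CellTiter-Glo, reflecting metabolically active TC32 cells following 48 h of compound. Curves came straight from multi-point titrations, with 8 or 11 points in primary and 11 in confirmatory screening.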

[9] = qHTS of pediatric cancer cell lines to identify multiple opportunities for drug repurposing: Primary screen for DAOY cells (AID 1347090); also: series mostly up to about 46 µM; nearly all actives have a fitted effect of over 55% in size
Procedure, shortened: (§1)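 Cell viability, CellTiter-Glo luminescence; 500-1,000 cells/well, 8- or 11-point titration, 48 h compound exposure at 37 degrees C, 5% CO2. Controls: DMSO neutral, bortezomib 2.3 µM final as positive.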

[10] = qHTS of pediatric cancer cell lines to identify multiple opportunities for drug repurposing: Primary screen for SK-N-MC cells (AID 1347093); also: potency is read from the fitted curve at half-maximal effect
Procedure, shortened: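 Metabolically active cells were quantified by ATP-dependent luminescence (CellTiter-Glo, 15 min at room temperature) following 48 h treatment. Cells had been plated at 500-1,000 per well and settled for 5 h beforehand.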

[11] = qHTS of pediatric cancer cell lines to identify multiple opportunities for drug repurposing: Primary screen for BT-37 cells (AID 1347094); also: potency is read from the fitted curve at half-maximal effect
Procedure, shortened: (§2)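 ATP-based luminescence (CellTiter-Glo) quantifies viability after a 48-hour exposure. Compounds are dosed across 8 or 11 final concentrations; DMSO and 2.3 µM bortezomib serve as controls.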

[12] = qHTS of pediatric cancer cell lines to identify multiple opportunities for drug repurposing: Primary screen for NB-EBc1 cells (AID 1347095)
Procedure, shortened: as §2

[13] = qHTS of pediatric cancer cell lines to identify multiple opportunities for drug repurposing: Primary screen for U-2 OS cells (AID 1347096); also: nearly all actives have a fitted effect of over 50% in size
Procedure, shortened: (§3)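 Cells (500-1,000/well) rested 5 h, then received compounds for 48 h; metabolically active cells were measured by CellTiter-Glo luminescence. Final concentrations spanned up to 46 µM (MIPE, 11-point) or 0.59 nM-46 µM (NPC, 8-point) in primary screens, 11-point in follow-ups.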

[14] = qHTS of pediatric cancer cell lines to identify multiple opportunities for drug repurposing: Primary screen for Saos-2 cells (AID 1347097); also: nearly all actives have a fitted effect of over 40% in size; also: potency is read from the fitted curve at half-maximal effect
Procedure, shortened: as §2

[15] = qHTS of pediatric cancer cell lines to identify multiple opportunities for drug repurposing: Primary screen for NB1643 cells (AID 1347099); also: nearly all actives have a fitted effect of over 50% in size
Procedure, shortened: as §2

[16] = target: Atrial natriuretic peptide receptor 1 (Homo sapiens) (UniProt P16066); experiment: Natriuretic polypeptide receptor (hNpr1) antagonism - Pilot CMLD screen (AID 1347052; calls by dose curve;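 also: cGMP level read as GloSensor luciferase luminescence after agonist stimulation; series mostly up to about 9.2 µM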)
Method: In order to identify small molecular compounds that inhibit the hNpr1 receptor we developed a high-throughput assay to measure inhibition of the guanylate cyclase activity of the receptor. cGMP production was measured using a circular permutated Firefly luciferase (FLuc) enzyme functionally linked to the cGMP binding domain of human phosphodiesterase 5 (GloSensor technology pGS-40F, (Fan, F. et al. 2008). The cGMP-sensor was expressed in human embryonic kidney 293 (HEK-293) cells and FLuc activity was measured after stimulation with hNrp agonist peptide. hNrp agonists activates the receptor's associated guanylyl cyclase (GC) domain producing cGMP which then binds to the GloSensor resulting in FLuc activation, the enzymatic activity of which can be measured as bioluminescence with addition of luciferin substrate.
This assay was initially piloted by testing with a small library of specialty compounds.
PROTOCOL TABLES (as described by Inglese J, Shamu CE and Guy RK. 2007)
SEQUENCE No. (e.g., 1, 2, 3, etc.); […] (e.g., Cells, Incubation, Reagent, etc.); VALUE and DESCRIPTION.
1. Cells. […]
7. […] GloSensor baseline pre-read luminescence measured using CCD-based camera (Viewlux). […]
10. […] GloSensor post-hNppA luminescence measured using CCD-based camera (Viewlux). […]
1. […] Cells counted with Invitrogen Countess (30,000,000 - 50,000,000 cells/flask). […]

[17] = qHTS of pediatric cancer cell lines to identify multiple opportunities for drug repurposing: Primary screen for SK-N-SH cells (AID 1347098); also: nearly all actives have a fitted effect of over 65% in size
Procedure, shortened: as §3

[18] = qHTS of pediatric cancer cell lines to identify multiple opportunities for drug repurposing: Primary screen for SJ-GBM2 cells (AID 1347091)
Procedure, shortened: as §1

[19] = qHTS of pediatric cancer cell lines to identify multiple opportunities for drug repurposing: Primary screen for A673 cells (AID 1347092); also: nearly all actives have a fitted effect of over 45% in size
Procedure, shortened: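 Cells are plated, rested 5 h, dosed by pintool, incubated 48 h, then lysed with CellTiter-Glo and read by luminescence. DMSO is the neutral control; bortezomib at 2.3 uM final is the positive control.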

Measured: Potency

Chain of Atrial natriuretic peptide receptor 1 (Homo sapiens) (P16066 whole entry, looked up, the tested form may be a part): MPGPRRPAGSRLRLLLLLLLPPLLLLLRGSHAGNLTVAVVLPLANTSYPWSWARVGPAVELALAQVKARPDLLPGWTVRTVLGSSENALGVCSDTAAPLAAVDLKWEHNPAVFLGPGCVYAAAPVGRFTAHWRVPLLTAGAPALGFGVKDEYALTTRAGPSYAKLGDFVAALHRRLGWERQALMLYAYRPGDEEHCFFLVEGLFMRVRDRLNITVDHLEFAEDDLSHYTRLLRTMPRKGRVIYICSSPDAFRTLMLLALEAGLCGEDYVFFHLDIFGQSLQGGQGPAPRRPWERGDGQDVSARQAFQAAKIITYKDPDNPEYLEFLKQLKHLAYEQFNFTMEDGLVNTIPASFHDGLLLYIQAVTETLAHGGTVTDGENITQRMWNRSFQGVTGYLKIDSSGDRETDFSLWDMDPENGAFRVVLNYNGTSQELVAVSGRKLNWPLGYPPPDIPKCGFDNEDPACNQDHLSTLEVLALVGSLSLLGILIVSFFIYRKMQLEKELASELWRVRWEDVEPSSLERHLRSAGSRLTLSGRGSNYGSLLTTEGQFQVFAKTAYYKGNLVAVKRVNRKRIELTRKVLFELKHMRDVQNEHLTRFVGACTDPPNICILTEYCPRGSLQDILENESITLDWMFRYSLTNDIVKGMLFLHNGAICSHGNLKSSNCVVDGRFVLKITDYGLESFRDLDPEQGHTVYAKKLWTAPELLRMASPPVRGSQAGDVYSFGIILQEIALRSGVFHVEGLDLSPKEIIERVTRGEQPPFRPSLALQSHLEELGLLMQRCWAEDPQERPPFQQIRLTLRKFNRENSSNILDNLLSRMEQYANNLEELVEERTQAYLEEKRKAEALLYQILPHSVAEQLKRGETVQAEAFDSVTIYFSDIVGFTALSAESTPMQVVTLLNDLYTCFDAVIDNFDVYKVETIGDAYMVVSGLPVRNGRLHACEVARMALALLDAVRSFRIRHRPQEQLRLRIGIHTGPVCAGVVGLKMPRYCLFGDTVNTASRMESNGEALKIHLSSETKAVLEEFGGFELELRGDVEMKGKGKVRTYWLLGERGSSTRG
Chain of Tyrosine-protein phosphatase non-receptor type substrate 1 (Homo sapiens) + Leukocyte surface antigen CD47 (Homo sapiens) (P78324 whole entry, looked up, the tested form may be a part): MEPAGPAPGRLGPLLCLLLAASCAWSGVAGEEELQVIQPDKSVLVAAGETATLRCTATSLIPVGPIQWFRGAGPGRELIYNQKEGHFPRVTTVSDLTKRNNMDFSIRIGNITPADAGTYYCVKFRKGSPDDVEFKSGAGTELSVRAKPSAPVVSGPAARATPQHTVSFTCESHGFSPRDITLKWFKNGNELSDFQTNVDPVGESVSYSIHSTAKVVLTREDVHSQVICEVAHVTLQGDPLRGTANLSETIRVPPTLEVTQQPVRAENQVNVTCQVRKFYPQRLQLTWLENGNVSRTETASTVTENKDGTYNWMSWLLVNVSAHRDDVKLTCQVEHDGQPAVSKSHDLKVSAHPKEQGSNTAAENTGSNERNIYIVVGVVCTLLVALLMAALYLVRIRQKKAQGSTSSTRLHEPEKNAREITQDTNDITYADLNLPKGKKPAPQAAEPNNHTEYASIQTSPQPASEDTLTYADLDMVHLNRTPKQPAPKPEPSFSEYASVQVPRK
Chain of Tyrosine-protein phosphatase non-receptor type substrate 1 (Homo sapiens) + Leukocyte surface antigen CD47 (Homo sapiens) (Q08722 whole entry, looked up, the tested form may be a part): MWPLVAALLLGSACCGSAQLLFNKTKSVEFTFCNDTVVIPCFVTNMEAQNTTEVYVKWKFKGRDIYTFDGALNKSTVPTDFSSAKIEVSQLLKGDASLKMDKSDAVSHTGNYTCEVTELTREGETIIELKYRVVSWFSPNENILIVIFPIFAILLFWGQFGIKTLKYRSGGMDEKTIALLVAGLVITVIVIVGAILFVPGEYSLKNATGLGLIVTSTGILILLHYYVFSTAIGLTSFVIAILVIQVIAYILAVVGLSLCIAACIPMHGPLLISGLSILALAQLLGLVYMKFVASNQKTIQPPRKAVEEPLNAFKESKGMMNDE
Chain of Parathyroid hormone/parathyroid hormone-related peptide receptor (Homo sapiens) (Q03431 whole entry, looked up): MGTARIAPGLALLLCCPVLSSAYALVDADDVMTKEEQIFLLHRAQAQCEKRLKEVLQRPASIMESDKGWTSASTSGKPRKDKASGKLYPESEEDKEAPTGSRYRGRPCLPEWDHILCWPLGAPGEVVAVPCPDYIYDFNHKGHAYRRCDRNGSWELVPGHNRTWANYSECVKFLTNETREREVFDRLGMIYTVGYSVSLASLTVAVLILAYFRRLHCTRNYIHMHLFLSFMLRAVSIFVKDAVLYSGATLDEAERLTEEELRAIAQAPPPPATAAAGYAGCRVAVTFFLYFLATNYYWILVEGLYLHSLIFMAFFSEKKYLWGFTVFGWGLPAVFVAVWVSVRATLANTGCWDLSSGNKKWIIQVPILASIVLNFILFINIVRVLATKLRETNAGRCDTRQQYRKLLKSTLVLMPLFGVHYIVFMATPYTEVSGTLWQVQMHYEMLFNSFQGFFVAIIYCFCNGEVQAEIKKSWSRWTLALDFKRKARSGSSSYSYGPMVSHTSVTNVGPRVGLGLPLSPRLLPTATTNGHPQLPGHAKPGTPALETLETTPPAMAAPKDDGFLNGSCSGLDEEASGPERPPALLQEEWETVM

CC1CC(O)CC(C)(C)C1 (stereo not drawn)
inactive: [1] | [2] | [3]

O=C1NC(=O)[C@H]2[C@@H]1[C@@H]1C=C[C@H]2C1
inactive: [1] | [2] | [3]

CC(C)(C)CC(C)(C)c1cc(Cc2cc(C(C)(C)CC(C)(C)C)cc(-n3nc4ccccc4n3)c2O)c(O)c(-n2nc3ccccc3n2)c1
inactive: [1] | [2] | [3]

CC1=CC(=O)NS(=O)(=O)O1
inactive: [1] | [2] | [3]

CC(C)Cc1ccc([C@@H](C)C(=O)NS(C)(=O)=O)cc1
inactive: [1] | [2] | [3]

O=C(CO)[C@@H](O)[C@H](O)[C@@H](O)C(=O)O
inactive: [1] | [2] | [3]

COc1ccc(-c2noc(CC(=O)O)c2-c2ccc(OC)cc2)cc1
inactive: [1] | [2] | [3]

CCCCCCCCCCCCCCCC(=O)OC[C@@H](O)[C@H]1OC[C@H](O)[C@H]1O
inactive: [1] | [2] | [3]

NS(=O)(=O)c1cc2c(cc1Cl)NC(Cc1ccccc1)NS2(=O)=O (stereo not drawn)
inactive: [1] | [2] | [3]

COC(=O)CCC[N+](C)(C)C
inactive: [1] | [2] | [3]

COc1cc(C)c(/C=C/C(C)=C/C=C/C(C)=C/C(=O)O)c(C)c1C
inactive: [1] | [2] | [3]

CC(C)(CO)[C@@H](O)C(=O)NCCC(=O)NCCSSCCNC(=O)CCNC(=O)[C@H](O)C(C)(C)CO
inactive: [1] | [2] | [3]

CC(=O)[C@@]1(O)CC[C@H]2[C@@H]3C=C(Cl)C4=CC(=O)[C@@H]5C[C@@H]5[C@]4(C)[C@H]3CC[C@@]21C
inactive: [1] | [2] | [3]

NC(=O)[C@@H]1CCCN1C(=O)[C@H](Cc1cnc[nH]1)NC(=O)[C@@H]1CCC(=O)N1
inactive: [1] | [2] | [3]

Oc1ccc(/C=C/c2cc(O)cc(O)c2)cc1
active: [10] 15 µM | [11] 19.5 µM
not listed: [1] | [2] | [3] | [16] | [17] | [18] | [19]
inactive: all other assays above

Cc1c(O)c(=O)ccn1C
inactive: [16]

CO[C@H]1C=CO[C@@]2(C)Oc3c(C)c(O)c4c(O)c(cc(O)c4c3C2=O)NC(=O)/C(C)=C\C=C/[C@H](C)[C@H](O)[C@@H](C)[C@@H](O)[C@@H](C)[C@H](OC(C)=O)[C@@H]1C
inactive: [1] | [3]

CN(C)CCCSc1ccccc1NC(=O)/C=C/c1ccccc1
active: [14] 21.1 µM
inactive: [1] | [2] | [5] | [8] | [9] | [10] | [11] | [12] | [13] | [17]

Cc1cc(O)c2c(c1)O[C@@]1(C)CC[C@H]3C(C)(C)CCCC34CO[C@@H]2[C@H]41 (stereo partly drawn)
inactive: [1] | [3]

O=C(O)CCC(=O)c1ccc(-c2ccccc2)cc1
not listed: [3] | [4] | [6] | [7] | [16]
inactive: all other assays above

CC(C)CCC[C@@H](C)[C@H]1CC[C@H]2[C@@H]3CC=C4C[C@@H](O)CC[C@]4(C)[C@H]3CC[C@]12C
inactive: [1] | [3]

C=CCN1CCCC1CNC(=O)c1cc(S(N)(=O)=O)cc(OC)c1OC (stereo not drawn)
inactive: [1] | [3]

CCCCCc1ccc(C)cc1O
inactive: [1] | [3]

CCOc1ccc(S(=O)(=O)O)c2cccnc12
inactive: [1] | [3]

CC(C)CCCC(C)NC(C)C (stereo not drawn)
inactive: [1] | [3]

CNC(=O)c1c(I)c(C(=O)NCC(=O)Nc2c(I)c(C(=O)O)c(I)c(C(=O)NCCO)c2I)c(I)c(N(C)C(C)=O)c1I
inactive: [1] | [3]

O=P(O)(O)CP(=O)(O)O
inactive: [1] | [3]
